# AmpC inh detg = AmpC beta-lactamase inhibition with detergent present; P00811; Potency, µM (series often up to 114 µM), without a hit: at the highest dose activity change, negative = inhibition, hits mostly inhibitors; AmpC hydrolysis of nitrocefin, absorbance 480 nm, 0.01% Triton; 370,000 compounds, 0.041% hits;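 further: 0% = no-compound wells and -100% = no-enzyme wells; nearly all actives have a fitted effect of over 25% in size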
# Target sequence (P00811 whole entry, looked up): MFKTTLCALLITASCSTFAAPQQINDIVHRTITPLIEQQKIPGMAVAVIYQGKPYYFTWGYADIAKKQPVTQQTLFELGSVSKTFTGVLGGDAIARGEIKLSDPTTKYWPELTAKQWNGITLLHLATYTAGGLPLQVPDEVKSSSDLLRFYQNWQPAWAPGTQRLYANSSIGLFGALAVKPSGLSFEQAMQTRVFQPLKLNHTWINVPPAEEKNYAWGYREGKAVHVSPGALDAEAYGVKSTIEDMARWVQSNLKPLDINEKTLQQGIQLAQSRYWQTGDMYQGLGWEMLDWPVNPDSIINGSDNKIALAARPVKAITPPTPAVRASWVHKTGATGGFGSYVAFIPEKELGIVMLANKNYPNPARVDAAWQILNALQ
#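 20 mM phosphate pH 7.0 + 0.01% (detergent screen) or 0.0001% Triton X-100; 5.3 nM AmpC reagent; cpd preinc 15 min RT; nitrocefin (800 uM stock) to start; A480 q20 s × 4 min; Activity was normalised to no-enzyme and no-compound control wells.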
# HCV inhibitor = blocks hepatitis C virus | Potency, µM (series often up to 41.8 µM), inactives show at the highest dose activity change, negative = inhibition, hits mostly inhibitors | Huh7.5.1 HCVcc-Cre infection, luciferase reporter, 44 h | 340,000 compounds, 3.4% hits
#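 Luciferase read-out (15 sec integration) after a 15 min room-temperature substrate step quantifies HCVcc-Cre infection. Cells, 1,000 per well, had compound added 4 h post-plating, then virus at ~0.5 moi, and were cultured 44 h.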
# Pf growth 48h = P. falciparum growth inhibition at 48 hours (one generation). P. falciparum luciferase growth in erythrocytes, 48 h. Potency, µM (titrated, usually from 28.7 µM), for the others: at the top dose activity change, negative = inhibition, most hits filed as inhibitors. 310,000 compounds, 5.9% hits. AID 504832
#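 Here the parasites carry a stable luciferase gene and grow inside erythrocytes in Albumax-based RPMI medium with compound for one erythrocytic cycle. Activity is scored as loss of luminescent signal.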
# Pf growth 96h = inhibits malaria parasite growth, 96 h. P. falciparum luciferase reporter growth, 96 h. Potency, µM (titrated, usually from 28.7 µM), for inactives: top-dose activity change, negative = inhibition, most hits filed as inhibitors. 320,000 compounds, 6.9% hits
#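 Compounds incubated with erythrocytes infected by luciferase-expressing P. falciparum (2% hematocrit, 0.05% parasitemia final) for 96 hours, 37 C in 5% CO2. Growth inhibition scored as decreased luciferase luminescence.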
# AmpC no deterg = blocks E. coli AmpC beta-lactamase in detergent-free assay; AmpC nitrocefin hydrolysis, absorbance 480 nm, 0.0001% Triton; AID 485341; Potency, µM (series often up to 57.1 µM), for the others: at the top dose activity change, negative = inhibition, most hits filed as inhibitors; 330,000 compounds, 0.52% hits;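 further: plate controls were no compound for no effect and no enzyme for full effect; nearly all actives have a fitted effect of over 20% in size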
#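 20 mM phosphate pH 7.0 + 0.01% (detergent screen) or 0.0001% Triton X-100; 5.3 nM AmpC reagent; cpd preinc 15 min RT; nitrocefin (800 uM stock) to start; A480 q20 s × 4 min; Activity was normalised to no-enzyme and no-compound control wells.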
# AMA1 RON2 block = AMA1-RON2 (P. falciparum) interaction inhibition; AlphaScreen AMA1-biotinylated RON2 peptide binding; Potency, µM (titrated, usually from 58.2 µM), inactives show top-dose activity change, negative = inhibition, actives largely listed as inhibitors; 360,000 compounds, 0.2% hits;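 further: 0% = vehicle wells and -100% = peptide control; nearly all actives have a fitted effect of over 45% in size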
#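 AMA1 (3D7) with his tag at 25 nM final met compounds first, then biotinylated RON2 peptide at 25 nM; detection used donor plus acceptor beads, 10 µg/mL apiece, read by AlphaScreen after 30 min at room temperature.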
# An asterisk follows results filed as active; ? = inconclusive; . = not tested or not shown; [ ] = dose if it differs, or a comment. An excerpt weighted towards active compounds, which were near 11% of everything screened. The call rests on the fitted dose curve; in most records, active means well fitted curve in the direction sought with a large enough effect; inconclusive means small, poorly fitted or top-dose-only effect, or another doubt; inactive means no such curve, though single readings can be large; an effect the other way counts as inactive or inconclusive. Unless noted, on the % scale 0 is the no-effect control and ±100 the full control effect; potency means the concentration at half of the fitted maximal effect.
SMILES,AmpC inh detg,HCV inhibitor,Pf growth 48h,Pf growth 96h,AmpC no deterg,AMA1 RON2 block
COc1ccc(CN(C)c2ccc(-c3nc(-c4ccccc4)no3)cc2[N+](=O)[O-])cc1,13%,.,.,.,.,.
Cc1nc(-c2ccc(Cl)cc2)oc1COC(C)(C)C(=O)O,.,.,3%,?,.,.
COC(=O)[C@H](Cc1ccccc1)NC(=O)c1ccc2ccccc2n1,-6%,14%,207%,215%,12%,-9%
COc1cc2c(cc1OC)C(COc1ccccc1OC)N(C(C)=O)CC2 (centres undefined),?,28%,-16%,-5%,49%,-5%
COc1ccc2sc(N(Cc3cccnc3)C(=O)c3ccc4c(c3)OCCO4)nc2c1,-8%,.,.,.,.,.
Nc1nonc1-n1nnc(C(=O)N/N=C/c2cccc(Cl)c2)c1-c1ccc2c(c1)OCO2,1%,-4%,0.074µM*,0.033µM*,-37%,2%
CCOC(=O)CSc1nc2c(sc(=S)n2-c2ccccc2)c(=O)n1-c1ccc(OC)cc1OC,9%,-20%,10µM*,11%,-8%,-6%
CCC1Oc2ccccc2N(CC(=O)NCc2cc(OC)ccc2OC)C1=O (centres undefined),4%,.,.,.,.,.
CCc1ccc(NC(=O)CC2C(=O)N(c3ccc(F)cc3)C(=O)N2Cc2ccc(F)cc2)cc1 (centres undefined),-1%,.,.,.,.,.
Cc1ccc(CCNS(=O)(=O)c2c(C)nc3sc(C)c(C)n3c2=O)cc1,-7%,.,.,.,.,.
C=CCNC(=S)N/N=C(\C)c1ccccn1,-3%,-29%,.,0.0029µM*,-12%,-86%
O=C(Nc1ccc(CN2CCS(=O)(=O)CC2)cc1)c1ccc(F)cc1,-5%,-7%,36%,11%,-17%,0%
Cc1c(NC(=O)Nc2ccc(C(C)(C)C)cc2)c(=O)n(-c2ccccc2)n1C,-8%,-10%,5%,4%,-15%,6%
Cc1cc(C)c(S(=O)(=O)c2ccccc2C)c(SCC(C)C)n1,0%,?,?,12µM*,0.25µM*,24%
CCC(Oc1ccccc1F)C(=O)N1CCC(c2nc3ccccc3s2)CC1 (centres undefined),19%,.,.,.,.,.
C[C@H](NC(=O)c1nc[nH]c1C(=O)N[C@H](C)c1ccccc1)C(=O)OC(C)(C)C,4%,13µM*,?,21%,72%,34%
Cc1ccccc1CNC(=O)c1nn(-c2ccccc2F)nc1CO,4%,.,.,.,.,.
COc1ccc(OC)c(-c2csc(NC(=O)CSCc3c(C)noc3C)n2)c1,?,11µM*,?,?,-50%,?
S=C(NCCNCc1ccccc1)NC1CCCCC1,-3%,.,?,4.7µM*,?,.
CCOC(=O)c1c(N)n(C2CC(C)(C)NC(C)(C)C2)c2nc3ccccc3nc12,?,9%,10µM*,9.3µM*,91%,6%
CCN1CCc2c(sc(-n3cccc3)c2C(CCC(C)C)NC(=O)NCCC(=O)OC)C1 (centres undefined),2%,.,.,.,.,.
CSC1=C(C#N)C2(CCCCC2)C(C(=O)Nc2ccccc2)=C(C)N1,.,-19%,.,.,.,?
C/C(=N\NC(=O)c1ccc(NS(=O)(=O)c2cccs2)cc1)c1ccc2c(c1)OCO2,1%,25%,-1%,2%,18µM*,23%
S=c1[nH]c(-c2ccccc2)cn1/N=C/c1ccccc1Br,0%,?,?,?,-44%,21%
c1ccc(CNc2nc(-c3cccs3)nc3ccccc23)cc1,-5%,?,?,?,-28%,11%
SMILES,AmpC inh detg,HCV inhibitor,Pf growth 48h,Pf growth 96h,AmpC no deterg,AMA1 RON2 block
O=C(CN(c1cc(C(F)(F)F)ccc1Cl)S(=O)(=O)c1ccccc1)NCCc1ccccc1,6%,.,.,.,.,.
CC(C)Cn1cc(C(=O)N2CCN(c3ccccn3)CC2)c2c3ccccc3n(C)c2c1=O,0%,?,7.4µM*,9.3µM*,137%,-4%
Cc1cc([N+](=O)[O-])cc(C)c1OCC(=O)N/N=C/c1ccc(OC(=O)c2ccccc2Br)cc1,-6%,?,3%,10µM*,-37%,-28%
COC(=O)N/N=C\c1ccccc1OC/C=C/c1ccccc1,?,?,?,9.3µM*,-10%,4%
NS(=O)(=O)c1ccc(CCNC(=O)CSc2nc3ccsc3c(=O)n2CC(=O)O)cc1,-10%,23%,-11%,1.2µM*,-10%,-6%
CC1CCCN(C(=O)C(C)Sc2nc(-c3ccccc3)cc(C(F)(F)F)n2)C1 (centres undefined),0%,?,2.6µM*,.,62%,15%
O=C(c1ccc([N+](=O)[O-])cc1)N1CCC(Cc2ccccc2)CC1,-6%,21%,-3%,?,36%,2%
CCOC(=O)c1c(NC(=O)c2ccn(CC)n2)sc2c1CCCC2,6%,?,10µM*,.,3%,10%
CCN1CC(CN(C)Cc2nc(-c3cccs3)no2)CC1=O (centres undefined),-8%,3%,0%,12µM*,4%,-8%
CC(C)(C)c1cc(CCC(=O)NNC(=S)NC(=O)c2ccccc2)cc(C(C)(C)C)c1O,-11%,2.8µM*,13µM*,?,1.6µM*,88%
Cc1cc(NC(=O)c2c(F)cccc2F)n(-c2nc3ccccc3[nH]2)n1,4%,35µM*,7.4µM*,-94%,-31%,86%
CCCCN(CC)C(=O)CSc1nc2ccccc2c(=O)n1CC1COc2ccccc2O1 (centres undefined),-13%,10µM*,1%,?,-10%,0%
O=C(O)Cn1nc(N2CCN(c3ccccc3)CC2)ccc1=O,-1%,.,.,.,.,.
Cc1ccc(-c2csc(NC(=O)COC(=O)c3cccc(S(=O)(=O)N4CCOCC4)c3)n2)cc1,6%,-7%,80%,0%,-24%,-13%
CCOCc1c(C(=O)NC2=Nc3ccccc3NC(CC)=C2C(=O)OCC)oc2ccccc12,?,?,?,?,-27%[11.4 µM],1%
NNC(=S)Nc1ccc(Cl)cc1,0%,16%,-8%,?,-38%,31%
CC(C)(C)OC(=O)CC[C@@H](C(=O)NCCCCCCCCCCC(=O)N1CCN(C(=O)OC(C)(C)C)CC1)n1cc(CCCCCNC(=O)OC(C)(C)C)nn1,-8%,-14%,0.37µM*,0.33µM*,55%,40%
CC(C)(C)c1ccc(Cn2nnc3c(=O)[nH]c(C4CCCN(C(=O)c5cccs5)C4)nc32)cc1 (centres undefined),-13%,-8%,?,4.1µM*,12%,-17%

# High-throughput results from PubChem.
